# M18AAP inhibitor: PfM18AAP inhibitors, malaria aminopeptidase, primary screen, biochemical, QFRET, recombinant enzyme; H-Glu-NHMec fluorogenic cleavage; inhibition, % at 7.35 µM; hit rate 1.2% among 290,000;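 active means inhibition above the campaign mean inhibition over all tested compounds plus 3 SD, cut at about 28% in these data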
# A3G deaminase: APOBEC3G DNA deaminase inhibitors, primary screen, biochemical, fluorescence, single-stranded DNA substrate, uHTS. DNA dC->dU-editing enzyme APOBEC-3G (Homo sapiens), Q9HC16. recombinant A3G, ssDNA deamination FAM/TAMRA fluorescence. inhibition, % at 20 µM. hit rate 0.28% among 330,000;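 active means inhibition of at least 40% at 20 µM, with no more than 30% in the related APOBEC3A deaminase screen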
# Yeast superoxide: reduction of superoxide in aged yeast, primary screen, HTS; hit rate 0.18% among 330,000; S. cerevisiae aged cells, superoxide DHE fluorescence; active compounds read low; superoxide response (% of plate mean), % at 10 µM;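 active means superoxide response under a set limit, about three screen SD below normal, cut at about 65% in these data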;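 further: yeast aged for seven days with compound at 30 °C before DHE staining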
# ALR inh: inhibitors of human ALR sulfhydryl oxidase, primary screen, biochemical, H2O2 detection, HRP-luminol luminescence, single point | AID 485317, 2010 | hit rate 3.8% among 290,000 | FAD-linked sulfhydryl oxidase ALR (Homo sapiens), P55789 | inhibition, % (concentration not given with the values) | purified ALR, DTT oxidation;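 active means mean replicate inhibition above about 79%, with every replicate also reaching it, limit read from the data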
# Target sequence (P55789 whole entry, looked up): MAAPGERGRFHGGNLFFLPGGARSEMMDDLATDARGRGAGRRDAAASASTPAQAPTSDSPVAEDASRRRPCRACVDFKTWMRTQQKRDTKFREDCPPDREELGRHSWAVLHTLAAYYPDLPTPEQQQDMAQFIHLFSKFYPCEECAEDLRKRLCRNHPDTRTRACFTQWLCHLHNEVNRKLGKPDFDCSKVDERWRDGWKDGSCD
# A3A deaminase: APOBEC3A ssDNA deaminase inhibitors, primary screen, selectivity assay for APOBEC3G inhibitor project, biochemical, FAM/TAMRA oligo cleavage fluorescence | DNA dC->dU-editing enzyme APOBEC-3A (Homo sapiens), P31941 | recombinant A3A, FAM/TAMRA ssDNA deamination fluorescence | inhibition, % at 20 µM | hit rate 0.41% among 330,000;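 active means at least 40% inhibition at 20 µM here, with at most 30% in a related deaminase screen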
# Target sequence (P31941 whole entry, looked up): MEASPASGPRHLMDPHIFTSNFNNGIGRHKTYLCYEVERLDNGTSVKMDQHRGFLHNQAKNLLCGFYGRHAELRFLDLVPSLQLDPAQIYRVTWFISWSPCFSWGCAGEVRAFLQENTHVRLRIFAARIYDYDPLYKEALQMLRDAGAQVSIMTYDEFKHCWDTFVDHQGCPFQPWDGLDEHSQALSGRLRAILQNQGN
# CendR NRP1 mod: modulators of CendR peptide binding to NRP-1, primary screen, biochemical, fluorescence polarization, uHTS. Neuropilin-1 (Homo sapiens), O14786. hit rate 0.85% among 360,000. inhibition, % at 25 µM. FAM-RPARPAR peptide binding to NRP-1;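 active means inhibition or corrected inhibition above about 18%, plus a signal ratio from 0.5 to 1.5, limit read from the data, passing the limit was not always enough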
# Superoxide pick: superoxide lowering in aged yeast cells, confirmation, cherry picked compounds; superoxide response (% of plate), % at 10 µM; AID 434994, 2010; S. cerevisiae aging, superoxide DHE fluorescence; active compounds read low; hit rate 1% among 850; shares compounds with Yeast superoxide;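 active means superoxide signal below 65% of the plate average of sample wells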;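 further: cells aged with compound for 7 days at 30 degrees C before staining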
# DHE fluor count: DHE quenching or ROS scavenging interference in aged yeast, artefact control for yeast caloric restriction mimetic project, S. cerevisiae BY4741, flow cytometry; shares compounds with Yeast superoxide; DHE fluorescence; active compounds read low; fluorescence response, % at 10 µM; 850 tested, under 10 active; AID 435000, 2010;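 active means fluorescence response below 15%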;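 further: lower means stronger quenching of DHE signal or ROS scavenging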
# A number is an active result; - = inactive; . = no result shown. Only some compounds are listed: those with a hit (about 5.2% of all), similar ones and a draw of the others.
SMILES,M18AAP inhibitor,A3G deaminase,Yeast superoxide,ALR inh,A3A deaminase,CendR NRP1 mod,Superoxide pick,DHE fluor count
N#CC1=C(SCC(=O)Nc2cccc3cccnc23)NC(=O)C(C#N)C12CCCCC2 (stereo not given),-,-,-,-,-,-,.,.
O=C(O)CCc1nn2c3ccccc3nc2n(-c2ccccc2)c1=O,-,-,-,-,-,-,.,.
CC(C)(C)CC(=O)NCCc1csc(-c2ccccc2)n1,-,-,-,-,-,-,.,.
O=C(Cc1ccc(Cl)cc1)Nc1cc(S(=O)(=O)N2CCOCC2)ccc1N1CCCC1,-,-,-,-,-,-,-,-
CCOC(=O)c1cc(=O)n(Cc2ccccc2C)c2ccccc12,-,-,61,-,-,-,-,-
CCn1c(SCC(=O)Nc2oc(-c3ccccc3)c(-c3ccccc3)c2C#N)nnc1-c1ccncc1,-,-,-,-,-,-,.,.
CCC(C)(C)c1ccc(OCCCC[n+]2cccc(C)c2)c(C(C)(C)CC)c1,-,.,.,.,.,-,-,-
Cc1csc(N(C(=O)CCNC(=O)c2ccc([N+](=O)[O-])cc2)c2ccccc2)n1,-,-,-,-,-,-,.,.
CSc1cccc(NS(=O)(=O)c2ccccc2)c1,-,-,-,-,-,-,-,-
COC(=O)c1cccc2nc3c(C(C)O)cccc3nc12 (stereo not given),.,-,50,-,-,-,-,-
COc1cc(Nc2ncnc(N)n2)cc(OC)c1,-,-,59,-,-,-,-,-
COc1ccccc1C(=O)N1CCN(c2cccc(Cl)c2)CC1,-,-,-,-,-,-,-,-
CCn1c2ccccc2c2cc(/C(C)=N/O)ccc21,-,-,-,98,-,-,-,-
Cc1cc(C)n(-c2nnc(NC34CC5CC(CC(C5)C3)C4)nn2)n1,-,-,64,.,-,-,-,-
COc1ccccc1-c1noc(COC(=O)c2ccc(Br)o2)n1,.,-,-,-,-,-,.,.
CCN(CC)c1ccc(-c2n[nH]c(=S)n2-c2ccccc2)cc1,-,-,-,-,-,-,.,.
COc1ccc(S(=O)(=O)NCc2ccc3c(c2)OCO3)cc1OC,-,-,-,-,-,-,.,.
Cc1ccc(NC(=S)NCC2CCN(C(C)c3ccccc3)C2)cc1 (stereo not given),-,-,-,-,-,-,.,.
Cn1nnnc1SCC(=O)Nc1ccccc1-c1ccccc1,-,-,-,.,-,-,.,.
CN(CC1CCCO1)S(=O)(=O)c1ccc(C(=O)Nc2nnc(-c3ccccc3)o2)cc1 (stereo not given),-,-,-,-,-,-,-,-
CCOCCCNC(=O)COc1ccc(OC)cc1,-,-,-,-,-,-,.,.
COc1ccc(C2(C(=O)NCCc3ccccc3)CCCC2)cc1OC,-,-,47,-,-,-,-,-
Cc1ccc(COc2ccsc2-c2n[nH]c(=S)n2C)cc1,-,-,-,-,-,-,.,.
CC(C)c1ccc(NC2CCCN(C(=O)c3ccnc(Cl)c3)C2)cc1 (stereo not given),-,-,-,-,-,-,.,.
CCc1ccccc1Nc1nc(N)nc(CSc2nnnn2C)n1,-,-,-,-,-,-,.,.
SMILES,M18AAP inhibitor,A3G deaminase,Yeast superoxide,ALR inh,A3A deaminase,CendR NRP1 mod,Superoxide pick,DHE fluor count
CCOc1cc(C)c(S(=O)(=O)N2CCCC2)cc1C,-,-,65,.,-,-,-,-
O=C1/C(=C/c2cccnc2)CCC/C1=C\c1cccnc1,-,.,65,-,.,.,-,-
Cc1n[nH]c(=O)n1-c1cccc(C(F)(F)F)c1,-,-,-,-,-,-,.,.
CC(=O)Nc1ccc(NS(=O)(=O)c2ccccc2)cc1,-,-,-,-,-,-,-,-
COc1c(Cl)cc(Cl)cc1CNc1ccc(S(N)(=O)=O)cc1,-,-,-,-,-,-,.,.
CCOC(=O)c1sc(-c2ccc(F)cc2)cc1N,-,-,-,-,-,-,.,.
O=C(CSc1nccn1-c1ccccc1)Nc1ccc2c(c1)OCO2,-,-,-,.,-,-,.,.
N#Cc1ccc(N2CCN(C(=O)c3cccc(F)c3)CC2)c(F)c1,-,-,-,-,-,-,-,-
CC(C)CNC(=S)NNC(=O)c1ccc2c(c1)OCO2,-,-,-,-,-,-,.,.
CC(C)C(=O)NC(=S)Nc1ccc(S(=O)(=O)N2CCN(C)CC2)cc1,-,-,-,-,-,-,.,.
Cc1c(N=Nc2ccc(O)cc2)c(=O)n(-c2ccccc2)n1C,-,-,-,-,-,-,.,.
COc1ccc(C(=O)NNC(=S)NC(=O)c2ccc(OC)cc2)cc1,-,-,-,-,-,-,.,.
CC(=O)c1ccc(N2CCN(C(=O)c3ccc(Br)cc3)CC2)c(F)c1,-,-,-,.,-,-,-,-
O=C(Cn1cc(S(=O)(=O)Cc2ccc([N+](=O)[O-])cc2)c2ccccc21)N1CCOCC1,-,-,-,-,-,-,.,.
COc1cc(SC)ccc1C(=O)N1CCN(c2ccccc2)CC1,-,-,-,-,-,-,-,-
C#CCSc1nnc(-c2ccc([N+](=O)[O-])cc2)o1,-,-,54,-,-,-,-,-
Cc1ccc(C(=O)c2cc([N+](=O)[O-])ccc2N2CCCCC2)cc1,-,-,-,.,-,-,.,.
Cc1ccccc1NC(=O)CSc1ccc(-c2ccc(-n3cccn3)cc2)nn1,.,-,-,-,-,-,-,-
CN(CC(=O)Nc1ccc(Cl)c(S(=O)(=O)N(C)C)c1)Cc1ccccc1,-,-,-,.,-,-,.,.
CCCCN(C)S(=O)(=O)c1ccc(C(=O)Nc2nnc(C3=COCCO3)o2)cc1,-,-,-,91,-,30,-,-
COc1ccccc1NC(=O)CSc1ccc(-c2ccc(-n3ccnc3)cc2)nn1,.,-,-,-,-,-,-,-
COc1ccccc1-c1nnc(NC(=O)c2ccc(S(=O)(=O)N(C)CC3CCCO3)cc2)o1 (stereo not given),-,-,-,-,-,-,-,-
O=C(c1cccnc1)N1CCN(c2ccccc2Cl)CC1,-,-,-,-,-,.,-,-
Cc1ccc(C(=O)c2ccc([N+](=O)[O-])cc2)cc1,-,-,-,-,-,-,.,.
COc1ccc(/C=C(\C#N)C(=O)NCCc2ccccc2)cc1OCc1ccccc1,-,-,-,-,-,-,.,.
CC1=NN(c2nc(-c3ccccc3)cs2)C(=O)C1,-,-,-,-,-,-,.,.
